# Screens from PubChem.
# This is a sample that favours compounds with a hit; in the whole collection about 2% have one here.
# Granule exo inh – lytic granule exocytosis inhibition; TALL-104 LAMP-1 surface exposure, flow cytometry; cells stimulated with thapsigargin and PMA; inhibition, % at 10 µM; actives 0.66% (n = 360,000); AID 651702;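 active means inhibition above about 55%, limit read from the data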
# TLR9-MyD88 inh – inhibitors of human TLR9-MyD88 binding. actives 0.21% (n = 340,000). Q9NR96+Q99836. inhibition, % at 4.98 µM. AID 504734. CHO BLA complementation TLR9-MyD88, CCF4 FRET ratio;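 active means inhibition above the mean over all tested compounds plus 3 SD, cut at about 21% in these data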;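 further: 0% = DMSO only wells and 100% = clavulanate BLA inhibitor control wells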
# ABHD5 PLIN5 PPI – ABHD5-PLIN5 protein interaction inhibition. Q00G26+Q8WTS1. Split G. princeps luciferase complementation, luminescence, 4 h. inhibition, % at 4 µM. actives 0.78% (n = 360,000). AID 602281;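 active means inhibition above the mean inhibition across every tested compound plus 3 SD, cut at about 22% in these data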;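 further: 0% = DMSO only wells and the 100% control is not disclosed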
# Target sequence (Q00G26 whole entry, looked up): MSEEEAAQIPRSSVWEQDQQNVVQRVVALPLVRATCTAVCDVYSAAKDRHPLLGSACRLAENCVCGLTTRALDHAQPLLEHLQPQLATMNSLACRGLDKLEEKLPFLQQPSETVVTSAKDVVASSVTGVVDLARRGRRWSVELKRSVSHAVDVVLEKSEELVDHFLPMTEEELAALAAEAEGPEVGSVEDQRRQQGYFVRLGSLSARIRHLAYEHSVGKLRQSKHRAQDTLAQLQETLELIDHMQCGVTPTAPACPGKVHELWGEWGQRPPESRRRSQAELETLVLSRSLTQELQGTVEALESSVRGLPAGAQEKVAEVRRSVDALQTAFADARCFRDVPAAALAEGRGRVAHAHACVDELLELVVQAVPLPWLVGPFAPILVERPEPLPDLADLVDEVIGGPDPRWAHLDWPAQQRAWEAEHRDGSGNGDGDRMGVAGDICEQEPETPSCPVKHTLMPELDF
# Target sequence (Q8WTS1 whole entry, looked up): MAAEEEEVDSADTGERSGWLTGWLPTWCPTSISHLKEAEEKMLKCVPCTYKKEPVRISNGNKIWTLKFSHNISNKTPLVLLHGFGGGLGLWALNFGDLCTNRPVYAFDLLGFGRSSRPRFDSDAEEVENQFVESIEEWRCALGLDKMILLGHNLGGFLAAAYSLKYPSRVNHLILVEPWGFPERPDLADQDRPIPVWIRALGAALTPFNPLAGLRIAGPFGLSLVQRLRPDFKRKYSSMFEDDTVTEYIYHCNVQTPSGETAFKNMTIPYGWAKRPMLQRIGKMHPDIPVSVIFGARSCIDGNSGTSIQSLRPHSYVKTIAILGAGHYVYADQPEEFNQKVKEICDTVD
# TLR4 MyD88 comp – inhibitors of human TLR4-MyD88 binding; HeLa CL3-4 TLR4/MyD88 BLA complementation, FRET ratio; AID 861; actives 0.18% (n = 200,000); inhibition, % at 8.4 µM; in the data active means inhibition above about 25%;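 further: 0% = vehicle and 100% = reference inhibitor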
# NOD2-RIPK2 inh – blocks binding of human NOD2 to RIPK2; O43353; inhibition, % at 4.98 µM; AID 624267; actives 0.38% (n = 360,000); CHO BLA complementation NOD2-RIPK2, CCF4 ratio; in the data active means inhibition above about 21%;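 further: 0% = vehicle only and 100% = reference blocker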
# B2AR ag – human beta-2 adrenergic receptor agonism by FAP. actives 0.43% (n = 340,000). P07550. response, % (no concentration beside the values). Am2.2-beta2AR cells, FAP receptor internalization, flow cytometry. AID 504454;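 active means response above a set limit, near 3 SD of response in nonfluorescent compounds, cut at about 42% in these data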
# * marks the source's active call; other numbers are inactive results; i = inactive; / = no result given.
SMILES,Granule exo inh,TLR9-MyD88 inh,ABHD5 PLIN5 PPI,TLR4 MyD88 comp,NOD2-RIPK2 inh,B2AR ag
COc1ccc(/C=C/c2c([N+](=O)[O-])c(=O)n(C)c(=O)n2C)cc1OC,-2,-8,-6,14,-5,10
CC(=O)Nc1ccc(S(=O)(=O)NCc2nc(-c3ccccc3C)no2)cc1,-3,1,/,/,/,3
CN(C)C(=O)C#Cc1ccccc1,-3,3,3,/,0,-4
COc1cccc(C2Oc3ccccc3C3CC(c4cccs4)=NN32)c1 (configuration not stated),-1,/,22*,/,0,16
C#CCOCCOCCOCCNc1nc(N2CCN(C(=O)CCCCCCCCCCNC(=O)[C@H]([C@@H](C)CC)n3cc(CCCCN=C(N)N)nn3)CC2)nc(N2CCN(C(=O)CCCCCCCCCCNC(=O)[C@H](CO)n3cc(CCCCCN)nn3)CC2)n1,-5,35*,47*,/,31*,52*
O=C(COC(=O)/C=C/c1ccc(Cl)cc1)NC1CCCCCC1,-1,-7,3,/,9,44*
Cc1c(Cl)cccc1NC(=S)NCCc1ccc(F)cc1,84*,7,-12,/,-7,8
COc1ccc2c3c(cccc13)C(=O)N(O)C2=O,-7,-2,6,1,-1,8
COc1ccc(/C=N/NC(=O)CNC(=O)c2ccncc2)cc1OC,-7,1,-1,/,5,-7
O=C(CSc1nc2nn(-c3ccccc3)c(=O)c-2c2n1CCCCC2)c1ccc(OC(F)F)cc1,10,5,0,/,8,7
CC1=CC(=O)c2ccccc2C1=O,43,-9,-6,3,-23,23
CCOC(=O)C1CC(=NO)c2ccc(OC)c(OC)c2C1 (configuration not stated),-6,5,0,/,-7,/
C#CCOCCOCCOCCNc1nc(N2CCN(C(=O)CCCCCCCCCCNC(=O)Cn3cc(CCCCCN)nn3)CC2)nc(N2CCN(C(=O)CCCCCCCCCCNC(=O)[C@@H](CCC(=O)O)n3cc(CCCCCN)nn3)CC2)n1,-4,-7,22,/,-8,13
Cn1nc(C(=O)Nc2nc3ccccc3[nH]2)c2ccccc2c1=O,5,-16,1,4,-2,56*
Cc1ccc(/C=C2/C(=O)N(c3ccccc3)C(=S)N2C)o1,83*,-3,9,-14,-3,-3
C=CCn1c(O)c(C2=c3ccccc3=NC2=O)s/c1=N/c1nccs1,6,-4,-12,10,0,-11
Cc1ccc(/C=N/Nc2cc(C)nc(NCc3ccccc3)n2)cc1,88*,-3,4,/,-3,5
CCC(C)C(CO)NCCCn1cnc2c(OC)ncnc21 (configuration not stated),0,-3,2,/,-23,/
CCCCOC(=O)/C=C\C(=O)OCCCC,-2,-5,7,/,9,-11
COC(=O)C1=CN(c2ccc(F)cc2)C(N)=C(C#N)C1c1cccc(OC)c1OC (configuration not stated),10,/,0,/,2,/
Cc1ccc(CNC(=O)Cn2cnc(S(=O)(=O)N3CCC(C)CC3)c2)o1,0,-1,22*,/,3,-26
CCC(C)(C)c1ccc(OCCCC[n+]2cccc(C)c2)c(C(C)(C)CC)c1,14,-10,23*,11,1,13
Cc1cc(Br)cn2c(Cc3cccc(F)c3)c(-c3ccc(Cl)cc3)nc12,0,/,-4,/,-20,/
Cc1ccc(C2=NOC(=O)/C2=C\c2ccc(C)o2)cc1,26,-12,7,/,-4,56*
CCN1/C(=C/c2ccc3cccc(C)c3[n+]2CC)Sc2ccccc21,76*,3,15,24,8,-47
SMILES,Granule exo inh,TLR9-MyD88 inh,ABHD5 PLIN5 PPI,TLR4 MyD88 comp,NOD2-RIPK2 inh,B2AR ag
C#CCOCCOCCOCCNc1nc(N2CCN(C(=O)CCCCCCCCCCNC(=O)Cn3cc(C[C@@H](C)O)nn3)CC2)nc(N2CCN(C(=O)CCCCCCCCCCNC(=O)[C@H](CO)n3cc(CCCSC)nn3)CC2)n1,-10,0,18,/,-8,8
CCCCCC1C(C(=O)OCC)C(=O)NC1(C(=O)OCC)C(=O)OCC (configuration not stated),95*,-7,-8,/,0,3
Nc1ccc(-c2cnc3ccccc3n2)cc1,-3,/,0,/,16,8
N#CCC(=O)N/N=C/c1c(-c2ccccc2)n(-c2ccccc2)c2ccccc12,94*,-4,6,/,5,24
COC(=O)/C=C1/SC(=NC(=O)c2ccc(OC)cc2)NC1=O,-7,-1,-12,/,11,11
CCN1/C(=C/c2ccc3cc(C)cc(C)c3[n+]2CC)Sc2cc(C)ccc21,77*,-5,8,-2,-4,i
C[C@H]1CN([C@@H](C)CO)S(=O)(=O)c2ccc(Br)cc2O[C@H]1CN(C)C(=O)c1cccnc1,6,0,6,/,5,/
C#CCOCCOCCOCCNc1nc(N2CCN(C(=O)[C@H](Cc3ccc(O)cc3)n3cc(CCO)nn3)CC2)nc(N2CCN(C(=O)[C@H](Cc3ccc(O)cc3)n3cc(CCO)nn3)CC2)n1,/,/,/,-10,/,/
COc1ccc(C(=O)/C=C/C(=O)N(CC(=O)NC2CCCCC2)Cc2ccccc2)c(O)c1,46,-2,9,19,7,111*
O=S(=O)(Oc1ccccc1)c1ccc(Cl)c(Cl)c1,-5,1,5,/,-4,0
